Data as given in PubChem BioAssay AID504332 (National Center for Advancing Translational Sciences (NCATS), 2011).
Among all 350,000 compounds or so, about 31,000 (8.9%) were called active. Another 15% or so got no clear call; they are omitted. The sample as a whole holds a higher share of actives than the screen did. A number with no mark means an inactive call. Calls come from the whole dose curve; as a rule, active = well fitted inhibition curve with a large enough effect; inconclusive = small, poorly fitted or top-dose-only effect; inactive = no such curve, though single readings can be large or run the other way.

Each molecule was assayed against Histone-lysine N-methyltransferase EHMT2 (Homo sapiens) (UniProt Q96KQ7) (assay: qHTS Assay for Inhibitors of Histone Lysine Methyltransferase G9a). Details: G9a H3K9 monomethylation, AlphaScreen, 2 h; series mostly up to 59 µM.
Chain of Histone-lysine N-methyltransferase EHMT2 (Homo sapiens) (Q96KQ7 913-1193 limits assumed): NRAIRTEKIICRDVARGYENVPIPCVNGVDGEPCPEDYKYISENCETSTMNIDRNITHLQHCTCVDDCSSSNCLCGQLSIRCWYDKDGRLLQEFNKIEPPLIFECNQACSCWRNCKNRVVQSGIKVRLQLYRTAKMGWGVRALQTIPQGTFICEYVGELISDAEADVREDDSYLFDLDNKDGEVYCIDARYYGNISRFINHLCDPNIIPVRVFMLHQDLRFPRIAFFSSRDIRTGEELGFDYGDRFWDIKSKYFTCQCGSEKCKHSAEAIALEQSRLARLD
Source text: Methylated lysines, on the N-terminal tails of histone proteins serve as epigenetic markers to recruit factors that can then modify local chromatin structure to lead to functional consequences. G9a and other members of the SUV39 family of the SET domain-containing superfamily of histone lysine methyltransferases (HMT) have been identified to specifically methylate Lys9 of histone H3 (H3K9). G9a catalyzes the mono- and di-methylation of H3K9 in mammalian euchromatic regions, where the resulting H3K9me2 is indicative of transcriptional repression. […] The inhibition of G9a will result in transcriptional activation and work synergistically with DNA methyltransferase and histone deacetylase inhibitors, to kill cancer cells. This qHTS assay for identification of G9a inhibitors is a chemiluminescence based AlphaScreen (PerkinElmer). Methylation of biotinylated-histone peptide is measured through specific antibody-based detection, in conjunction with streptavidin-coated donor and anti-IgG antibody-coated acceptor beads. The method is particularly well suited for detection of inhibitors acting by the desired histone peptide competitive mechanism and is applicable to testing other HMTs. Although AlphaScreen has significant advantages with its utility in a variety of epigenetic target assays, the primary screening data provided in this deposition should be used with caution due to the prevalence of screening artifacts. An AlphaScreen counterscreen is highly recommended to be run against any putative actives to eliminate non specific artifacts. Alternatively, one can use other AlphaScreen assays in PubChem to filter out promiscuous hits. Quinn et al. A chemiluminescence-based method for identification of histone lysine methyltransferase inhibitors. Mol Biosyst 6(5): 782-8. 2010. PMID: 20567762 [2] Baell,Holloway. New substructure filters for removal of pan assay interference compounds (PAINS) from screening libraries and for their exclusion in bioassays. J Med Chem. 53(7):2719-40. 2010. PMID: 20131845 NIH Molecular Libraries Probe Production Network [MLPCN] NIH Chemical Genomics Center [NCGC] Structural Genomics Consortium (SGC) NIH Grant: 5U54 MH084681-02
To each well of a 1,536w plate, 2ul of HMT enzyme (final 20nM) were added, using a nanoliter dispenser. The G9a- and GLP-inhibitor BIX-01294 (CID: 25150857) are used as an intraplate control, with a 16-point titration in duplicate. A Kalypsys pin-tool transferred 23nl of library compound solution in DMSO to each well. Following a 15 min incubation of enzyme with compounds at room temperature, 1ul mixture of b-H3K9 peptide substrate (final 500nM) and SAM cofactor (final 20uM) were added. Reactions were allowed to proceed at room temperature for 2 hours. Methylated b-H3K9 peptide product was detected with 0.5 ug/mL rabbit polyclonal anti-monomethyl histone H3K9 antibody (Abcam Inc., Cambridge, MA) and 20 ug/mL each streptavidin-coated donor and anti-rabbit IgG acceptor AlphaScreen beads. Antibody and beads were added in a 1ul dispense, for a final volume of 4ul, and plates were incubated, protected from the light, for 10 min at room temperature. Microplates were then read on an EnVision multilabel plate reader using the 1,536 plate HTS AlphaScreen aperture (excitation time 80 ms, measurement time 240 ms).
% is set by controls: 0 for no effect and ±100 for the full control effect; potency is the fitted concentration of half-maximal effect.
Note: nearly all actives have a fitted effect of over 75% in size.

SMILES	activity, negative = inhibition	Potency
O=C(Cn1cnc2ccccc2c1=O)Nc1cccc(S(=O)(=O)N2CCCCC2)c1	–	inactive
COc1ccc(S(=O)(=O)c2cn(C)c3cc(N4CCCCC4)c(F)cc3c2=O)cc1	–	inactive
COc1cccc(NC(=O)c2ccc3nc(CCc4ccccc4)oc3c2)c1	–	inactive
COc1ccccc1NC(=O)C1=C(C)NC(=O)NC1c1ccc(C)s1 (stereo not drawn)	–	inactive
O=C(O)c1ccc(Nc2nc(-c3ccccc3)c3cc(Br)ccc3n2)cc1	–	inactive
Cc1cccc(-n2c(Cc3cc(=O)[nH]c(=O)[nH]3)nnc2SCC(=O)Nc2cccc(C(F)(F)F)c2)c1	–	inactive
CCOC(=O)c1c(C)n(S(=O)(=O)c2ccc(C)cc2C)c2ccc(NS(=O)(=O)c3ccc(C)cc3C)cc12	–	inactive
O=S(=O)(Nc1cc(Cl)ccc1N1CCOCC1)c1ccccc1Cl	13.1% [at 2.33 µM]	–
O=C(c1ccco1)N1CCC2(CC1)CCN(c1ncccn1)CC2	4.8% [at 12.7 µM]	–
O=S(=O)(Nc1ccc(-n2cnnn2)cc1)c1ccc(Cl)cc1	–	inactive
COc1cccc(OC)c1C(=O)N1CCN(Cc2cccnc2)CC1	–	7.08 µM (active)
CC(C)(C)C(=O)NCCCNc1ccc([N+](=O)[O-])cc1	–	inactive
COc1cccc(OCc2nnc3n2N=C(c2ccccc2)C(CC(=O)O)S3)c1 (stereo not drawn)	–	44.7 µM (active)
COc1ccc(Nc2oc(-c3ccccc3Cl)nc2C#N)cc1	–	inactive
CCn1c(C)c(C)c2cc(C(=O)N3CCN(c4cccc(C)c4C)CC3)ccc21	–	39.8 µM (active)
C=CCNC(=S)NNC(=O)c1cc(Cl)ccc1OC	9.14% [at 102 µM]	–
Cc1nc2nc(SCC(=O)Nc3cccc(F)c3)[nH]c2cc1Br	–	inactive
Cc1ccc2c(=O)cc(C(=O)Nc3sc4c(c3C(=O)NCc3cccnc3)CCCC4)oc2c1	–	inactive
COc1ccc(CNC(=O)CSc2nc3ccccc3nc2Cc2ccccc2)cc1	–	inactive
Cc1cccc(NC(=O)N2CCN(C)c3ncccc32)c1C	–	inactive
COc1ccc(Cc2nc3ccc(C(=O)NCC4CCOCC4)cc3o2)cc1OC	–	inactive
O=C(CNC(=O)c1cccnc1)N/N=C/c1cccnc1	–	inactive
COc1ccc(CNC(=O)C(Cc2ccccc2)n2cccc2)cc1 (stereo not drawn)	-36.8% [at 102 µM]	–
COc1ccccc1C(=O)NC(CCSC)C(=O)NNC(=O)c1ccccc1C (stereo not drawn)	25.8% [at 0.501 µM]	–

SMILES	activity, negative = inhibition	Potency
Cc1ccc(S(=O)(=O)N2CCN(CC(=O)N/N=C/c3cc([N+](=O)[O-])ccc3Cl)CC2)cc1	3.6% [at 102 µM]	–
COc1ccccc1CNC(=O)CSc1nc(=O)n(Cc2ccncc2)c2c1CCC2	–	inactive
CN(C)CCOCCOc1ccc(Cl)c2ccccc12	–	14.1 µM (active)
CCc1ccc(C(CNc2nc(C(F)(F)F)nc3ccccc23)N(C)C)cc1 (stereo not drawn)	4.66% [at 102 µM]	–
CN(C)CCCn1c(-c2ccc(Cl)cc2)csc1=Nc1ccccc1	–	12.6 µM (active)
O=C(Cn1c(=O)sc2ccccc21)Nc1nc2c(s1)CCCC2	-39.4% [at 102 µM]	–
Cc1csc(NC(=O)CSc2nc(=O)n(CCCN(C)C)c3c2CCC3)n1	-47% [at 102 µM]	–
COCCNC(=O)c1ccc2c(c1)N(Cc1cccc(Cl)c1)C(=O)c1ccccc1S2(=O)=O	–	inactive
O=[N+]([O-])c1cc(C(F)(F)F)ccc1NCCc1ccncc1	21.9% [at 102 µM]	–
Cc1ccc(N(C)C(=O)C2CCN(S(=O)(=O)c3ccc4c(c3)CCCN4C(=O)C3CCC3)CC2)cc1	–	inactive
CCN1CCN(C(=O)CSc2ccc(C)cc2)CC1	–	inactive
COc1ccccc1N1CCN(C(=O)c2ccc(NC3=NC4CS(=O)(=O)CC4S3)cc2)CC1 (stereo not drawn)	18.8% [at 102 µM]	–
CC(C)CNC(=S)NNC(=O)c1nn(C)cc1Cl	–	inactive
O=C1C(c2[nH]c3ccccc3c2O)=Nc2ccccc21	–	5.01 µM (active)
COc1ccc(S(=O)(=O)NCc2ccc(C(=O)N(C)Cc3ccco3)cc2)cc1	-7.57% [at 102 µM]	–
COc1ccc(S(=O)(=O)c2c[nH]c(=S)[nH]c2=O)cc1Cl	–	79.4 µM (active)
Cc1ccc(S(=O)(=O)c2c(Nc3cccc(Cl)c3)sc(C(=O)c3ccc4c(c3)OCO4)c2N)cc1	–	inactive
O=C(NCCc1ccco1)C(=O)NCCC1CCCCN1S(=O)(=O)c1ccccc1 (stereo not drawn)	10.9% [at 0.501 µM]	–
COc1cccc(/C=C2\C=C(c3ccc(C)cc3)OC2=O)c1OC(C)=O	-18.6% [at 102 µM]	–
CCc1ccc(NC(=O)C(=O)NNC(=O)c2cccs2)cc1	–	inactive
O=C1CSC(=S)N1/N=C/c1ccc(O)c([N+](=O)[O-])c1	–	14.1 µM (active)
CCC(=O)c1ccc(OCC(O)CN2C(=O)NC(C)(C)C2=O)cc1 (stereo not drawn)	-1.44% [at 102 µM]	–
Nc1nc(SCc2cccc(Br)c2)n[nH]1	–	31.6 µM (active)
O=C(CN1C(=O)COc2ccc(Cl)cc21)N1CCOCC1	78.5% [at 102 µM]	–
